Assay results reported in PubChem BioAssay (EPA / NIEHS).
Active and inactive are the calls of the source. Rule for the calls: active = hit-call score of the fitted dose curve at least 0.9, where 1 is the maximum; inactive = score below 0.9.

Read-out: Thrombomodulin, THBD (gene 7056)
Experiment: BSK_LPS_Thrombomodulin: BioMAP Diversity Plus: LPS Assay for Thrombomodulin Biomarker Activity (AID 2284296)
Settings: primary human HUVEC with PBMC
Method: BSK_LPS is a cell-based, multiplexed-readout assay that uses umbilical vein endothelium and peripheral blood mononuclear cells, a human vascular primary cell co-culture, with measurements taken at 24 hours after chemical dosing in a 96-well plate.BSK_LPS_Thrombomodulin is an assay component measured in the BSK_LPS assay. It measures Thrombomodulin antibody related to regulation of gene expression using ELISA technology.Data from the assay component BSK_LPS_Thrombodulin was analyzed at the endpoint, BSK_LPS_Thrombomodulin, in the positive analysis fitting direction relative to DMSO as the negative control and baseline of activity. Using a type of binding reporter, gain or loss-of-signal activity can be used to understand protein changes. To generalize the intended target to other relatable targets, this assay endpoint is annotated to the 'gpcr' intended target family, where the subfamily is 'rhodopsin-like receptor'.
The levels of cell surface (or secreted, indicated by the prefix "s") biomarker endpoints were measured by ELISA. Overt cytotoxicity to cells in confluent adherent cultures (all systems other than the BT system) was assessed by measuring total protein levels using sulforhodamine B (SRB) staining in parallel cultures at the time of biomarker measurements, indicated as SRB endpoints. For proliferation assays for adherent cell types, individual cell types are cultured at sub-confluence and relative cell numbers quantified by SRB staining at time points optimized for each system (48 h: 3C and CASM3C systems; 72 h: BT and HDF3CGF systems; 96 h: SAg system). SRB was performed by staining cells with 0.1% SRB after fixation with 10% TCA and reading wells at 560 nm.Viability and proliferation of PBMC (T cells) was quantified by Alamar Blue reduction for the SAg and BT systems. For PBMC viability (referred to as PBMC Cytotoxicity within the assay endpoint names), cells were plated (75,000/well in a 96-well plate) and then chemical samples added for 1 h before addition of activators, SEB and TSST-1 (20 ng/mL final concentration each). Cells were incubated for 90 h. Then, Alamar Blue (20 uL/well) (Invitrogen, Cat DAL1100) was added for 6 h, and the plates were read with a fluorescence microplate reader at 546/580 nm (excitation/emission). For PBMC proliferation, cells were plated and activated as above but incubated for only 16 h prior to addition of Alamar Blue. Plates were read after 6 h.

outcome, inactive:
COc1cc(C=O)ccc1OC(=O)C(C)C
Cc1cc(C2(c3cc(C)c(O)cc3C)OS(=O)(=O)c3ccccc32)c(C)cc1O
CC[Si](OC(C)=O)(OC(C)=O)OC(C)=O
CCC(=O)OCc1ccccc1
C[C@H]1C[C@@H]2[C@H]([C@@H](O)C[C@@]3(C)[C@H]2CC[C@]3(O)C(=O)CO)[C@@]2(C)C=CC(=O)C=C12
Nc1cc([N+](=O)[O-])ccc1O
CC(=O)OCCC(C)CC(C)(C)C (configuration not stated)
NCCNCCN
OC1OC[C@@H](O)[C@H](O)[C@H]1O (some centres not stated)
CC(=O)[C@H]1CC[C@H]2[C@@H]3CC=C4C[C@@H](O)CC[C@]4(C)[C@H]3CC[C@]12C
OC[C@H]1O[C@H](O[C@]2(CCl)O[C@H](CCl)[C@@H](O)[C@@H]2O)[C@H](O)[C@@H](O)[C@H]1Cl
C=CCOC(=O)CCC1CCCCC1
